# Measurements from PubChem BioAssay AID1159580 (chemical genetic matrix, 2015).
# “And” between values parts separate entries of the source, which are not always exact repeats. Equal values may be shown once. Out of some 5,500 compounds screened, about 2,000 (36%) were called active. Roughly 18% stayed inconclusive and do not appear here. Some of the results follow. A number with no mark means an inactive call. No stated cut-off is given here; in the data, active means normalized growth mostly below about 0.91 (no sharp cut-off); inconclusive means no clear call, values can overlap the other calls; inactive means mostly above about 0.92.
# Test: chemical genetic growth profiling, strain panel (AID 1159580);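 further: tested at 20 µM; growth read once vehicle control cultures reached saturation at 30 °C; 1 = growth at the plate median or of vehicle wells; lower values mean less growth of the strain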
# Conditions: S. cerevisiae deletion strains, growth OD
compound,measurement,setting,value
N[C@H](Cc1cc(I)c(Oc2ccc(O)c(I)c2)c(I)c1)C(=O)O,normalized growth,"locus YAL013W, strain DEP1, hits give low values",1.01
same,normalized growth,"locus YAL021C, strain ccr4, hits give low values",1.03
same,normalized growth,"locus YAL026C, strain drs2, hits give low values",0.982
same,normalized growth,"locus YAL030W, strain snc1, hits give low values",1
same,normalized growth,"locus YBL061C, strain skt5, hits give low values",0.994
same,normalized growth,"locus YBR009C, strain hhf1, hits give low values",0.893 (active)
same,normalized growth,"locus YBR021W, strain FUR4, hits give low values",0.989
same,normalized growth,"locus YBR023C, strain chs3, hits give low values",0.986
same,normalized growth,"locus YBR171W, strain sec66, hits give low values",0.996
same,normalized growth,"locus YBR229C, strain ROT2, hits give low values",1
same,normalized growth,"locus YBR231C, strain swc5, hits give low values",1
same,normalized growth,"locus YBR279W, strain paf1, hits give low values",0.991
same,normalized growth,"locus YCL011C, strain gbp2, hits give low values",1
same,normalized growth,"locus YCL016C, strain dcc1, hits give low values",0.981
same,normalized growth,"locus YCL029C, strain bik1, hits give low values",1.01
same,normalized growth,"locus YCL061C, strain MRC1, hits give low values",0.987
same,normalized growth,"locus YCL069W, strain vba3, hits give low values",1
same,normalized growth,"locus YCR088W, strain abp1, hits give low values",1
same,normalized growth,"locus YDL005C, strain med2, hits give low values",1
same,normalized growth,"locus YDL035C, strain GPR1, hits give low values",0.992
same,normalized growth,"locus YDL040C, strain nat1, hits give low values",1.01
same,normalized growth,"locus YDL074C, strain BRE1, hits give low values",0.939
same,normalized growth,"locus YDL101C, strain DUN1, hits give low values",0.998
same,normalized growth,"locus YDL134C, strain PPH21, hits give low values",1
same,normalized growth,"locus YDL185W, strain tfp1, hits give low values",0.996
same,normalized growth,"locus YDL192W, strain arf1, hits give low values",0.987
same,normalized growth,"locus YDR001C, strain nth1, hits give low values",1.01
same,normalized growth,"locus YDR069C, strain doa4, hits give low values",0.992
same,normalized growth,"locus YDR101C, strain arx1, hits give low values",0.974
same,normalized growth,"locus YDR137W, strain rgp1, hits give low values",0.985
same,normalized growth,"locus YDR150W, strain NUM1, hits give low values",1.05
same,normalized growth,"locus YDR159W, strain sac3, hits give low values",0.978
same,normalized growth,"locus YDR162C, strain NBP2, hits give low values",0.999
same,normalized growth,"locus YDR195W, strain ref2",1
same,normalized growth,"locus YDR297W, strain sur2, hits give low values",0.996
same,normalized growth,"locus YDR318W, strain mcm21, hits give low values",0.917 (active)
same,normalized growth,"locus YDR334W, strain swr1, hits give low values",0.997
same,normalized growth,"locus YDR335W, strain msn5, hits give low values",0.999
same,normalized growth,"locus YDR388W, hits give low values",0.985
same,normalized growth,"locus YDR392W, strain spt3, hits give low values",0.748
same,normalized growth,"locus YDR502C, strain sam2, hits give low values",0.977
same,normalized growth,"locus YEL003W, strain gim4, hits give low values",0.998
same,normalized growth,"locus YEL037C, strain rad23, hits give low values",1
same,normalized growth,"locus YEL061C, strain CIN8 (second series), hits give low values",1
same,normalized growth,"locus YEL061C, strain CIN8, hits give low values",1.01
same,normalized growth,"locus YER015W, strain faa2, hits give low values",1
same,normalized growth,"locus YER016W, strain bim1, hits give low values",0.995
same,normalized growth,"locus YER110C, hits give low values",1
same,normalized growth,"locus YER111C, strain swi4, hits give low values",0.993
same,normalized growth,"locus YER155C, strain BEM2 (second series), hits give low values",0.958
same,normalized growth,"locus YER155C, strain BEM2, hits give low values",0.997
same,normalized growth,"locus YER167W, strain BCK2, hits give low values",0.946
same,normalized growth,"locus YFR010W, strain ubp6, hits give low values",0.997
same,normalized growth,"locus YGL078C, strain dbp3, hits give low values",0.98
same,normalized growth,"locus YGL086W, strain mad1, hits give low values",0.946
same,normalized growth,"locus YGL167C, strain pmr1, hits give low values",1
same,normalized growth,"locus YGL173C, strain kem1, hits give low values",0.952
same,normalized growth,"locus YGL227W, strain vid30, hits give low values",0.993
same,normalized growth,"locus YGL240W, strain doc1, hits give low values",0.973
same,normalized growth,"locus YGL248W, strain PDE1, hits give low values",0.998
same,normalized growth,"locus YGL253W, strain hxk2, hits give low values",0.981
same,normalized growth,"locus YGR078C, strain PAC10, hits give low values",0.966
same,normalized growth,"locus YGR135W, strain pre9, hits give low values",0.959
same,normalized growth,"locus YGR229C, strain SMI1, hits give low values",0.981
same,normalized growth,"locus YGR252W, strain gcn5, hits give low values",0.87
same,normalized growth,"locus YHR013C, strain ard1, hits give low values",0.971
same,normalized growth,"locus YHR027C, strain rpn1, hits give low values",0.997
same,normalized growth,"locus YHR030C, strain SLT2, hits give low values",0.997 and 1.05
same,normalized growth,"locus YHR079C, strain IRE1 (second series), hits give low values",0.999
same,normalized growth,"locus YHR079C, strain IRE1, hits give low values",1.05
same,normalized growth,"locus YHR094C, strain hxt1, hits give low values",0.999
same,normalized growth,"locus YHR129C, strain ARP1, hits give low values",1
same,normalized growth,"locus YHR142W, strain chs7, hits give low values",0.964
same,normalized growth,"locus YHR200W, strain rpn10, hits give low values",0.992
same,normalized growth,"locus YIL066C, strain RNR3, hits give low values",0.951
same,normalized growth,"locus YIL073C, strain SPO22, hits give low values",0.967
same,normalized growth,"locus YIL125W, strain kgd1, hits give low values",0.99
same,normalized growth,"locus YIR030C, strain dcg1, hits give low values",0.993
same,normalized growth,"locus YJL092W, strain hpr5, hits give low values",0.998
same,normalized growth,"locus YJL095W, strain BCK1 (second series), hits give low values",0.865 (active)
same,normalized growth,"locus YJL095W, strain BCK1, hits give low values",0.964 and 1.04
same,normalized growth,"locus YJL115W, strain asf1, hits give low values",0.998
same,normalized growth,"locus YJL129C, strain trk1, hits give low values",0.97
same,normalized growth,"locus YJL134W, strain LCB3, hits give low values",1
same,normalized growth,"locus YJL154C, strain vps35, hits give low values",1
same,normalized growth,"locus YJL164C, strain tpk1, hits give low values",0.911 (active)
same,normalized growth,"locus YJL166W, strain qcr8, hits give low values",0.884 (active)
same,normalized growth,"locus YJL168C, strain set2, hits give low values",0.996
same,normalized growth,"locus YJL187C, strain SWE1 (second series), hits give low values",1.01
same,normalized growth,"locus YJL187C, strain SWE1, hits give low values",1.01
same,normalized growth,"locus YJR043C, strain POL32, hits give low values",0.996
same,normalized growth,"locus YJR066W, strain TOR1, hits give low values",0.99
